Assay outcomes: PubChem BioAssay, National Center for Advancing Translational Sciences (NCATS)
This is a sample that favours compounds with a hit; in the whole collection about 21% have one here.
SARS PLpro yeast: qHTS of Yeast-based Assay for SARS-CoV PLP; S. cerevisiae expressing SARS-CoV PLpro, growth rescue; Potency, µM (highest dose often 32.9 µM), without a hit: at the top dose activity, positive = growth rescue, hits mostly activators; actives 0.19% (n = 330,000); also: potency is read from the fitted curve at half-maximal effect; 0% is about no effect; nearly all actives have a fitted effect of over 55% in size
Pf growth 48h: Primary qHTS for delayed death inhibitors of the malarial parasite plastid, 48 hour incubation; P. falciparum luciferase growth in erythrocytes, 48 h; Potency, µM (top dose mostly 28.7 µM), for the others: at the top dose activity change, negative = inhibition, usual class: inhibitors; actives 5.9% (n = 310,000); AID 504832, 2011; active = well fitted inhibition curve with a large enough effect; inconclusive = small, poorly fitted or top-dose-only effect, or another doubt; inactive = no such curve, though single readings can be large or run the other way; also: potency is read from the fitted curve at half-maximal effect; % is scaled to controls: 0 for no effect and ±100 for the full control effect
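Read-out is firefly luciferase luminescence from an integrated reporter in P. falciparum, so falling signal marks reduced parasite growth. Infected erythrocytes were at 2% hematocrit and 0.1% parasitemia (final) in Albumax-supplemented RPMI 1640.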
NS1 inh: qHTS Assay for Inhibitors of Influenza NS1 Protein Function. AID 2326, 2010. Potency, µM (highest dose often 46.1 µM), inactives show top-dose activity, positive = more growth. actives 0.4% (n = 270,000); also: potency is read from the fitted curve at half-maximal effect; actives are rising curves; nearly all actives have a fitted effect of over 50% in size
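OD600 was taken as the measure of yeast growth restored by compound in an NS1-expressing S. cerevisiae strain. Cells had been washed out of glucose medium and diluted 1:100 into galactose -URA medium, pH 6.0.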
Cycloheximide cs: Cycloheximide Counterscreen for Small Molecule Inhibitors of Shiga Toxin | cell reporter, cycloheximide protein synthesis inhibition counterscreen | max response, % | actives 12% (n = 300,000); in the data active = max response mostly above about 13%, no sharp cut-off; inactive = mostly below about 14%; also: read at 38.3 µM for the half of the compounds with a filed dose; 0% is about no effect
Pf growth 96h: Primary qHTS for delayed death inhibitors of the malarial parasite plastid, 96 hour incubation; P. falciparum luciferase reporter growth, 96 h; Potency, µM (titrated, usually from 28.7 µM), for the others: at the top dose activity change, negative = inhibition, actives largely listed as inhibitors; actives 6.9% (n = 320,000); AID 504834, 2011; active = well fitted inhibition curve with a large enough effect; inconclusive = small, poorly fitted or top-dose-only effect, or another doubt; inactive = no such curve, though single readings can be large or run the other way; also: potency is read from the fitted curve at half-maximal effect; % is scaled to controls: 0 for no effect and ±100 for the full control effect
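Two parasite generations (96 h, 37 C, 5% CO2) of compound exposure in infected erythrocytes (0.05% parasitemia, 2% hematocrit). Luciferase-reporter P. falciparum; decreased luminescence indicates inhibited growth, aimed at apicoplast-acting delayed death.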
Shiga toxin inh: A qHTS for Small Molecule Inhibitors of Shiga Toxin; Vero cells, Shiga toxin protein synthesis inhibition reporter; inhibition, % at 38.7 µM; actives 9.2% (n = 290,000); in the data active = inhibition mostly above about 28%, no sharp cut-off; inactive = mostly below about 43%; also: 0% is about no effect
An asterisk follows results filed as active; ? = inconclusive; . = not tested or not shown. Unless noted, calls follow the shape of the full dose curve.

SMILES	SARS PLpro yeast	Pf growth 48h	NS1 inh	Cycloheximide cs	Pf growth 96h	Shiga toxin inh
Oc1cccnc1CN1CCCCC1	.	.	-1.7%	.	.	.
Cc1ccc(C)c(SCC(=O)Nc2cccnc2Cl)c1	0.3%	10.4µM*	.	1.8	?	-9.8
Cn1ncnc2c(=O)n(C)c(=O)nc1-2	-26.2%	0.928µM*	-93.7%	-10.8	0.7%	-11.6
O=C(Nc1ccc(N2CCOCC2)cc1)C1CC(=O)N(c2ccc(F)cc2)C1 (configuration not stated)	0.6%	-22.5%	2.8%	-5.6	10.4µM*	12.7
C/C(CC(=O)Nc1cccc(C(F)(F)F)c1)=N/NC(=O)C(=O)NCCO	-1.2%	10.9%	0.4%	11.1	6.9%	16.7
COc1ccc(-c2csc(Nc3cccnc3)n2)cc1	.	0.0%	-7.4%	51.6*	-4.8%	98.8*
O=C(COC(=O)CN1C(=O)COc2ccccc21)NCc1ccc(F)cc1	0.8%	1.5%	.	.	-22.9%	.
O=C(O)c1cc(/C=N\O)ccc1OCc1ccccc1	1.1%	45.9%	?	3.2	.	22.5
Cc1ccccc1NC(=O)COc1ccc(Br)cc1CNCCCO	0.8%	?	2.1%	7.0	1.85µM*	8.9
O=C(/C=C/c1cccc([N+](=O)[O-])c1)NCCSCc1ccc(Cl)cc1Cl	-9.6%	1.7%	8.1%	-3.5	-17.7%	-10.6
Cc1cccc(NC(=O)CSc2nc3ccccc3o2)c1	-12.9%	265.8%	2.4%	38.1*	293.4%	119.3*
COc1cc(OC)c(C(=O)/C=C/c2ccccc2)c(O)c1O	-6.8%	?	-73.1%	4.7	11.7µM*	4.0
O=C(c1cc(COc2ccc(F)cc2Cl)on1)N1CC[C@@H]2CCCC[C@H]2C1	?	7.7%	-1.1%	15.2	82.0%	-1.9
CCn1c(/C=C/c2ccccc2[N+](=O)[O-])nc2ccccc2c1=O	-1.7%	-21.4%	.	11.4	?	27.5
CCCC(=O)n1nc(-c2cccnc2)nc1NCc1ccccc1	-1.2%	-11.4%	-10.7%	-2.0	4.0%	-10.6
CC1=NN(C(=O)c2ccco2)C(O)(c2ccccc2)C1 (configuration not stated)	-0.7%	?	0.3%	45.4*	?	80.2*
O=C(NNC(=O)C1CCCCC1)c1cnccn1	-4.7%	-3.7%	-6.5%	1.3	25.8%	-5.2
COc1ccc(CC(=O)NCC(=O)Nc2ccccc2Br)cc1	-10.0%	26.1%	-7.8%	-0.7	42.9%	1.3
O=C(Nc1ccc2c(c1)OCO2)c1cnn2cccnc12	-3.6%	282.9%	-0.1%	48.9*	.	73.9*
C=CCOc1ccc(C2/C(=C(/O)c3ccc(OC)cc3)C(=O)C(=O)N2CCN2CCNCC2)cc1 (configuration not stated)	2.4%	.	9.1%	1.6	22.3%	2.7
O=C(COc1ccc(Cl)cc1Cl)NN1C(=O)C2C3C=CC(C3)C2C1=O (configuration not stated)	-0.5%	5.5%	-1.9%	-2.1	6.7%	2.6
S=C(NN=C(C1CC1)C1CC1)Nc1ccccc1	-3.9%	135.5%	8.3%	33.5*	53.7%	43.0*
CCCn1nc(C(=O)NNC(=O)c2cccc(S(=O)(=O)NC(C)C)c2)c2ccccc2c1=O	9.4%	3.29µM*	4.4%	7.9	1.17µM*	1.3
COc1ccc(CNC(=O)c2sccc2C)cc1	1.3%	9.0%	-13.9%	14.7*	9.9%	21.7
CCC1(c2ccccc2)NC(=O)N(CC(=O)NCC2COc3ccccc3O2)C1=O (configuration not stated)	1.5%	?	.	.	29.2%	.
SMILES	SARS PLpro yeast	Pf growth 48h	NS1 inh	Cycloheximide cs	Pf growth 96h	Shiga toxin inh
O=C(/C=C/Nc1ccc(S(=O)(=O)Nc2ncccn2)cc1)c1cccs1	0.5%	41.2%	5.0%	25.1*	49.5%	55.2*
O=C(COc1ccccc1)Nc1cc(C(F)(F)F)ccc1N1CCCC1	-6.9%	?	-12.5%	-6.0	-6.2%	-18.9
C#CCNC(=O)C1=C[C@H](c2cn(C(C)=O)c3ccccc23)C[C@H](OCc2ccc(CO)cc2)O1	-0.2%	?	-2.1%	0.6	10.4µM*	-15.5
CCOc1ccc(/C=C2\NC(=S)NC2=O)cc1	-1.7%	2.0%	-6.3%	8.9	-27.0%	44.0
C[C@H](N)C(=O)N[C@@H](CO)C(=O)N[C@H](C(=O)N[C@H](C(=O)N[C@H](C(=O)N[C@@H](CC(N)=O)C(=O)N[C@@H](Cc1ccc(O)cc1)C(=O)N[C@H](C(=O)O)[C@@H](C)O)[C@@H](C)O)[C@@H](C)O)[C@@H](C)O	.	.	.	-5.4	.	-15.6
N#C/C(=C/c1cn(-c2ccccc2)nc1-c1cccc(OCc2ccccc2)c1)C(=O)NCCCn1ccnc1	-21.1%	4.65µM*	?	-1.9	2.08µM*	1.8
O=C(CNC(=O)c1cccc(F)c1)OCC(=O)N1CCCCC1	20.7%	26.5%	-1.4%	34.9*	-10.2%	51.1*
COC(=O)c1ccc(COC(=O)C(CCSC)NC(=O)COc2ccccc2)cc1 (configuration not stated)	?	1.1%	-22.6%	1.1	0.5%	-4.3
C=CCn1c(SCc2nc3ccccc3[nH]2)nnc1-c1ccccn1	-10.4%	-8.0%	-1.2%	27.2*	10.4µM*	7.6
O=C1C2C(c3ccccc3)CC=CC2C(c2cccc([N+](=O)[O-])c2)N1Cc1ccccc1 (configuration not stated)	.	.	.	-1.0	.	2.9
Cc1ccc(-c2cc(C(=O)NCc3cnn(C)c3)c3cc(Br)ccc3n2)cc1	-19.2%	?	0.8%	13.4	-2.7%	-4.8
CC1=NN(C(=O)c2ccccc2C)C(O)(c2ccc(Cl)cc2)C1 (configuration not stated)	-3.9%	-24.3%	-8.4%	0.9	10.4µM*	-1.4
CCCn1nc(C(=O)NNC(=O)Cc2ccc(S(=O)(=O)N3CCOCC3)s2)c2ccccc2c1=O	-9.7%	11.7µM*	.	.	?	.
CC(C)Oc1cccc(C(=O)NC(=S)Nc2cccnc2)c1	?	103.6%	5.4%	32.0*	29.8%	39.9
COc1ccc(/C=C2\Oc3cc(OCC(=O)N4CC(O)C[C@H]4C(=O)O)ccc3C2=O)cc1OC (some centres not stated)	6.1%	21.1%	16.8%	-3.2	-29.2%	-2.3
O=C(NNC(=S)Nc1ccccc1Cl)c1ccccc1	-4.2%	262.2%	-4.9%	43.3*	-31.0%	77.6*
O=S(=O)(NCCc1cn2ccccc2n1)c1cccs1	3.9%	16.9%	-12.7%	19.6*	30.8%	15.0
CCn1c(/C=C/c2ccccc2Cl)nc2ccccc2c1=O	-3.0%	1.85µM*	-32.1%	30.5*	1.65µM*	74.5*
COC(=O)CSc1nc(N)c2c3c(sc2n1)CCCC3	-5.3%	7.2%	-82.3%	16.0*	29.2%	46.1
Cc1[nH]n(-c2ccccc2)c(=O)c1/C=N/O	-2.0%	35.7%	7.4%	-2.0	?	-14.6
